In ChEMBL document CHEMBL1961873, “Compounds: GSK PKIS; Assays: Nanosyn kinase panel” (2012):

Experiments:
[1] = biological target: Sphingosine kinase 1 (Homo sapiens) (UniProt Q9NYA1); conditions: at 1 µM;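 also: mean SPHK1 inhibition value reported from the GSK PKIS kinase panel screen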
[2] = biological target: T1, Sphingosine kinase 2 (Homo sapiens) (UniProt Q9NRA0); conditions: at 0.1 µM
T1 sequence (whole entry): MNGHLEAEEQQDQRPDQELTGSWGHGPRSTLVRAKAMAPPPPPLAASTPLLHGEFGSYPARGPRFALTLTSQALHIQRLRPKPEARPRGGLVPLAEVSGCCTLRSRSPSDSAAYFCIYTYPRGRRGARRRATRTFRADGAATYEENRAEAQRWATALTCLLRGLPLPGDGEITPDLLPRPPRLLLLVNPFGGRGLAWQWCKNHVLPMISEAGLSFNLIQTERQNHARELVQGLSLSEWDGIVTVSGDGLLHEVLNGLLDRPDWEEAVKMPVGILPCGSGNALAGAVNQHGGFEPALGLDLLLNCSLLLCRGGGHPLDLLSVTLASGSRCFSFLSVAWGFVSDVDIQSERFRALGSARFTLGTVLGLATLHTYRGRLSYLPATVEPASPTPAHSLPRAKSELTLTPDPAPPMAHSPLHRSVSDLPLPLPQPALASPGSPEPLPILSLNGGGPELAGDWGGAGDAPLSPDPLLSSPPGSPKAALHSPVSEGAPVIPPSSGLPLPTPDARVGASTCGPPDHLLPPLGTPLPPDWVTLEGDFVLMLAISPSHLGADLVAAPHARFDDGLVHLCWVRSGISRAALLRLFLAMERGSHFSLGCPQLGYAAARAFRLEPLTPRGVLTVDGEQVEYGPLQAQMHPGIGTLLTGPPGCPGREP

[3] = biological target: T1, Sphingosine kinase 2 (Homo sapiens); conditions: at 1 µM
[4] = biological target: Casein kinase II subunit alpha (Homo sapiens) (UniProt P68400); conditions: at 0.1 µM
Chain of Casein kinase II subunit alpha (Homo sapiens) (P68400 whole entry, looked up): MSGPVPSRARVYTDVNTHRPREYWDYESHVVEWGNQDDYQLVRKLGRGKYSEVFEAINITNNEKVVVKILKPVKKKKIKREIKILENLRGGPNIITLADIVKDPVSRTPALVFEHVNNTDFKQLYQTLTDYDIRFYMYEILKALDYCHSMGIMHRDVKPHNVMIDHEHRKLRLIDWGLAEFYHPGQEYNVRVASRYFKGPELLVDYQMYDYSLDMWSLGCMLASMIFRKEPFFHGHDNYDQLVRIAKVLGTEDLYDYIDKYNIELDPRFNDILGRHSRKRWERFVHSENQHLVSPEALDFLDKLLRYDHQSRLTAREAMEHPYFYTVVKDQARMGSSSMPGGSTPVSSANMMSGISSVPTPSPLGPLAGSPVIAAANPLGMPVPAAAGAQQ

[5] = biological target: Casein kinase II subunit alpha (Homo sapiens) (UniProt P68400); conditions: at 1 µM
[6] = biological target: T2, Inhibitor of nuclear factor kappa-B kinase subunit alpha (Homo sapiens) (UniProt O15111); conditions: at 0.1 µM
T2 sequence (whole entry): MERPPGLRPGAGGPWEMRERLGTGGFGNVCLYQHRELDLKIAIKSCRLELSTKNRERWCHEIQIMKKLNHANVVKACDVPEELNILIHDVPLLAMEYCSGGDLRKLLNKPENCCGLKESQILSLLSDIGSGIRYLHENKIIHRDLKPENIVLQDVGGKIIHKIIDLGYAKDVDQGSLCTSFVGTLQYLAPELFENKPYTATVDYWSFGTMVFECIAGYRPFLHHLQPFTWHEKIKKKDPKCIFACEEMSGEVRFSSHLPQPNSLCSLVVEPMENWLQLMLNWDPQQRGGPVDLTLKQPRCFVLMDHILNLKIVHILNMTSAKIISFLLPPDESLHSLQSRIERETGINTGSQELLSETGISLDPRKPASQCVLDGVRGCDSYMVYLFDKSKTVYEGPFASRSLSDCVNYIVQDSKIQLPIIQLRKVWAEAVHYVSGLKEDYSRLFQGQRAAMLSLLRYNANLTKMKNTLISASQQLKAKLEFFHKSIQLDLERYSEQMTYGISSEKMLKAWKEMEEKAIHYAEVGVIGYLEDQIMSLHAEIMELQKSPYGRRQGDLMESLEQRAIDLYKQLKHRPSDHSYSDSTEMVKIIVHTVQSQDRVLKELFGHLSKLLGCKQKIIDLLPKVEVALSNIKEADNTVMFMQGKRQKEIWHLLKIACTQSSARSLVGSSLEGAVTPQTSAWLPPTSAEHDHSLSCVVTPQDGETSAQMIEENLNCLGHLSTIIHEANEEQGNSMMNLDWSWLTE

[7] = biological target: T2, Inhibitor of nuclear factor kappa-B kinase subunit alpha (Homo sapiens); conditions: at 1 µM
[8] = biological target: T3, Inhibitor of nuclear factor kappa-B kinase subunit beta (Homo sapiens) (UniProt O14920); conditions: at 0.1 µM
T3 sequence (whole entry): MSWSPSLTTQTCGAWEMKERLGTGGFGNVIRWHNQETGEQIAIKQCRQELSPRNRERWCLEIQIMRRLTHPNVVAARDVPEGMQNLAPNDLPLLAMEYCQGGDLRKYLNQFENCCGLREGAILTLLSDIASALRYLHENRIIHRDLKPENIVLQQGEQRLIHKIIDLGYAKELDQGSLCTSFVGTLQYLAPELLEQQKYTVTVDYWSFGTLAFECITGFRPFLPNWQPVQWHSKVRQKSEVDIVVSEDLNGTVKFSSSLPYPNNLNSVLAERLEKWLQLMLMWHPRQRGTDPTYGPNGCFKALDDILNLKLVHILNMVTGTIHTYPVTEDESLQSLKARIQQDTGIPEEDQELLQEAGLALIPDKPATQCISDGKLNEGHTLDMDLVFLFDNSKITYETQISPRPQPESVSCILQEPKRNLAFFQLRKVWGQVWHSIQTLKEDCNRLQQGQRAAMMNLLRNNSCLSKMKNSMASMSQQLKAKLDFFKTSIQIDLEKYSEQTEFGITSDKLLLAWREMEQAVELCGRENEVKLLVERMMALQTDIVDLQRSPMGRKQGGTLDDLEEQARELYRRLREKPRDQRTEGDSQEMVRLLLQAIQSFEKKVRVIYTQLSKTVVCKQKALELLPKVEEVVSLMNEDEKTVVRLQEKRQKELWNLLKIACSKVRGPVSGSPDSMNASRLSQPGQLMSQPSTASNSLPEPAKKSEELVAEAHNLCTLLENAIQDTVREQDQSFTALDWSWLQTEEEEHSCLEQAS

[9] = biological target: T3, Inhibitor of nuclear factor kappa-B kinase subunit beta (Homo sapiens); conditions: at 1 µM
[10] = biological target: T4, Inhibitor of nuclear factor kappa-B kinase subunit epsilon (Homo sapiens) (UniProt Q14164); conditions: at 0.1 µM;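 also: mean inhibition of IKKε reported, from the GSK PKIS dataset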
T4 sequence (whole entry): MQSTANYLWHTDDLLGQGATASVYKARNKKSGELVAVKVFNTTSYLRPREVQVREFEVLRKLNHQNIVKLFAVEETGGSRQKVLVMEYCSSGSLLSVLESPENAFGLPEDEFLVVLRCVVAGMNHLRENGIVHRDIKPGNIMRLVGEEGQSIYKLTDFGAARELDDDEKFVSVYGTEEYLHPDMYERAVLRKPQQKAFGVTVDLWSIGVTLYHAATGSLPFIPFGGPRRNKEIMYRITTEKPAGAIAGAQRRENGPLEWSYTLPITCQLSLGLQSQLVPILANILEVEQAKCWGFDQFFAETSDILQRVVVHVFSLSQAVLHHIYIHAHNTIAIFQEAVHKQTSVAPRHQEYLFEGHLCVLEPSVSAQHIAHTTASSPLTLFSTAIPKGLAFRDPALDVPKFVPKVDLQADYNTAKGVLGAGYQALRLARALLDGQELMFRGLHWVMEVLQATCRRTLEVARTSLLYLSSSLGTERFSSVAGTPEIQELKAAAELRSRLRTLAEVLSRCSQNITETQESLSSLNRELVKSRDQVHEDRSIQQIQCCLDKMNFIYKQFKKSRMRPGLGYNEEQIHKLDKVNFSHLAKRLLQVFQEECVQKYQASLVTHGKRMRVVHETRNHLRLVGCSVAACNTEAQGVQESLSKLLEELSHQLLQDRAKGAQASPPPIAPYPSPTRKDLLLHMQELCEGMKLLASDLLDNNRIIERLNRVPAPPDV

Chain of Sphingosine kinase 1 (Homo sapiens) (Q9NYA1 whole entry): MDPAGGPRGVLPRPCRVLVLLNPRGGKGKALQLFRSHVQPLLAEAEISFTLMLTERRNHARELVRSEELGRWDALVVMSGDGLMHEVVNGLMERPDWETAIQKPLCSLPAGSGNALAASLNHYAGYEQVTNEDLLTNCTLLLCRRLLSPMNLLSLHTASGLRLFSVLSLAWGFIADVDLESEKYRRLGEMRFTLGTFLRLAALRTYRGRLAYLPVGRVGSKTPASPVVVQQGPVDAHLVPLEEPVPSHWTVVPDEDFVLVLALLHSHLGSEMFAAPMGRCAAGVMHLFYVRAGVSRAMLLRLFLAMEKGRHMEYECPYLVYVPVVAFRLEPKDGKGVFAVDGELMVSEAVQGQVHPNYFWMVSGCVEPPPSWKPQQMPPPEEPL

SMILES	inhibition [1] [%]	inhibition [2] [%]	inhibition [3] [%]	inhibition [4] [%]	inhibition [5] [%]	inhibition [6] [%]	inhibition [7] [%]	inhibition [8] [%]	inhibition [9] [%]	inhibition [10] [%]
O=C(O[C@H]1CN[C@H](C#Cc2cc3ncnc(Nc4ccc5c(ccn5Cc5cc(F)ccc5F)c4)c3s2)C1)N1CCOCC1	-2.46	0	1.37	7.47	0.25	8.85	10.1	7.42	9.24	6.23
OCCCNc1nccc(-c2c(-c3ccc(F)cc3)nn3cc(C(F)(F)F)ccc23)n1	-0.86	1.62	-1.3	1.23	6.41	-2.66	1.51	1.75	-0.39	0.9
CCS(=O)(=O)c1ccc(OC)c(Nc2ncc(-c3cccc(C(C)=O)c3)o2)c1	-2.18	0.25	0.73	6.61	21.6	-1.71	-1.11	5.35	5.04	6.89
COc1c(C(N)=O)cc(-c2ccc(Cl)cc2)cc1-c1ccc(S(N)(=O)=O)cc1	0.21	-0.78	0.28	1.48	3.63	2.15	1.32	6.58	4.61	8.74
Fc1ccc(Nc2nccc(-c3c(-c4ccc(C(F)(F)F)cc4)nn4ncccc34)n2)cc1F	-1.66	-0.99	-0.13	2.02	1.28	9.17	4.1	5.58	3.19	2.59
COc1ccc(-c2nn3ncccc3c2-c2ccnc(Nc3ccc(F)c(F)c3)n2)cc1	-4.19	5.2	0	5.76	10.5	3.55	8.81	4.66	5.58	9.89
CN(C)CCNC(=O)Nc1ccc(N(C)c2ccnc(Nc3ccc(CS(C)(=O)=O)cc3)n2)cc1	-1.23	-0.06	2.33	2.94	0.31	2.05	0.39	7.67	1.94	3.33
CNC(=O)c1cncc(/C=C/c2ccccc2C)c1	1.15	0	0	4.87	7.63	1.86	2.32	3.58	5.04	5.9
CC1(C)CC(n2cnc(-c3ccc(F)cc3)c2-c2ccnc(N)n2)CC(C)(C)N1	10.6	3.82	-2.43	1.44	7.38	1.15	1.35	-0.17	-1.15	0.1
Cn1c(-c2nonc2N)nc2cnccc21	3.87	2.29	0.16	1.78	-1.25	1.72	7.51	5.29	1.73	6.16
